Results: PubChem BioAssay (NCI)
“And” between values parts separate entries of the source, which are not always exact repeats. Equal entries are not always repeated. The panel holds about 83,000 compounds, 20% with a hit somewhere; the sample as a whole holds those more often.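 Step 1: grow cells in 96-well plates. Step 2: add test compound at a single concentration. Step 3: incubate 48 h. Step 4: record percent growth.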 The source made the active and inactive calls. How the source made its calls: active means growth percent below 10; inactive means the rest.

How the values were obtained:
Test in all cases: NCI-60 one-dose screen, 48 h (100 = growth as untreated, 0 = no growth, -100 = all killed)
SR leukemia = settings: 10 µM unless noted
RPMI-8226 leukemia = system: RPMI-8226 leukemia
OVCAR-8 ovarian = system: OVCAR-8 ovarian
OVCAR-5 ovarian = system: OVCAR-5 ovarian
OVCAR-4 ovarian = system: OVCAR-4 ovarian
SK-OV-3 ovarian = system: SK-OV-3 ovarian
IGROV1 ovarian = system: IGROV1 ovarian
OVCAR-3 ovarian = system: OVCAR-3 ovarian
HS 578T breast = system: HS 578T breast
NCI/ADR-RES ovarian = system: NCI/ADR-RES ovarian
T-47D breast = system: T-47D breast
BT-549 breast = system: BT-549 breast
MDA-MB-435 melanoma = system: MDA-MB-435 melanoma
SW-620 colon = system: SW-620 colon
MCF7 breast = system: MCF7 breast
HCT-116 colon = system: HCT-116 colon
HCC-2998 colon = system: HCC-2998 colon
KM12 colon = system: KM12 colon

Measured: growth

NNC(=O)Nc1ccccc1
inactive: SR leukemia 96.5% | RPMI-8226 leukemia; 10 µM unless noted 106% | OVCAR-8 ovarian; 10 µM unless noted 109% | OVCAR-5 ovarian; 10 µM unless noted 102% | OVCAR-4 ovarian; 10 µM unless noted 104% | SK-OV-3 ovarian; 10 µM unless noted 105% | IGROV1 ovarian; 10 µM unless noted 102% | OVCAR-3 ovarian; 10 µM unless noted 105% | HS 578T breast; 10 µM unless noted 105% | NCI/ADR-RES ovarian; 10 µM unless noted 105% | T-47D breast; 10 µM unless noted 109% | BT-549 breast; 10 µM unless noted 104% | MDA-MB-435 melanoma; 10 µM unless noted 103% | SW-620 colon; 10 µM unless noted 101% | MCF7 breast; 10 µM unless noted 89.3% | HCT-116 colon; 10 µM unless noted 101% | HCC-2998 colon; 10 µM unless noted 113% | KM12 colon; 10 µM unless noted 99.1%

Nc1nc(=S)c2[nH]cnc2[nH]1
inactive: OVCAR-8 ovarian; 10 µM unless noted 12% | OVCAR-4 ovarian; 10 µM unless noted 25.1% and 44% | IGROV1 ovarian; 10 µM unless noted 27.3% and 36.7% | HS 578T breast; 10 µM unless noted 54.1% | BT-549 breast; 10 µM unless noted 30.7% and 19.5% | SW-620 colon; 10 µM unless noted 23.3% and 15.9% | KM12 colon; 10 µM unless noted 10.1% and 11.5%
active: SR leukemia 5.87% and 0.643% | RPMI-8226 leukemia; 10 µM unless noted 1.54% and -23.5% | OVCAR-5 ovarian; 10 µM unless noted -30.1% | SK-OV-3 ovarian; 10 µM unless noted 5.43% and 6.69% | MCF7 breast; 10 µM 8.17% and -0.975% | MCF7 breast; 250 µM -5.31% and -50.8% | HCT-116 colon; 10 µM unless noted 9.54% and -8.26% | HCC-2998 colon; 10 µM unless noted 6.28%
18.2% (inactive) and -50.1% (active): NCI/ADR-RES ovarian; 10 µM unless noted
12.3% (inactive) and 5.25% (active): T-47D breast; 10 µM unless noted
-20.3% (active) and 11.4% (inactive): OVCAR-3 ovarian; 10 µM unless noted
12.3% (inactive) and 5.49% (active): MDA-MB-435 melanoma; 10 µM unless noted

C=CCN1C(=O)c2ccccc2C1=O
inactive: SR leukemia 99.9% | RPMI-8226 leukemia; 10 µM unless noted 92.9% | OVCAR-8 ovarian; 10 µM unless noted 97.5% | OVCAR-5 ovarian; 10 µM unless noted 102% | OVCAR-4 ovarian; 10 µM unless noted 107% | SK-OV-3 ovarian; 10 µM unless noted 105% | IGROV1 ovarian; 10 µM unless noted 98.7% | OVCAR-3 ovarian; 10 µM unless noted 110% | HS 578T breast; 10 µM unless noted 99.8% | NCI/ADR-RES ovarian; 10 µM unless noted 96% | T-47D breast; 10 µM unless noted 118% | BT-549 breast; 10 µM unless noted 96.8% | MDA-MB-435 melanoma; 10 µM unless noted 106% | SW-620 colon; 10 µM unless noted 98.5% | MCF7 breast; 10 µM unless noted 98.6% | HCT-116 colon; 10 µM unless noted 99.2% | HCC-2998 colon; 10 µM unless noted 104% | KM12 colon; 10 µM unless noted 110%

CC(=O)Oc1ccc(C(c2ccc(OC(C)=O)cc2)c2ccccn2)cc1
inactive: SR leukemia 95.1% and 98% | RPMI-8226 leukemia; 10 µM unless noted 82.9% and 104% | OVCAR-8 ovarian; 10 µM unless noted 48.7% | OVCAR-5 ovarian; 10 µM unless noted 109% and 27% | SK-OV-3 ovarian; 10 µM unless noted 119% | IGROV1 ovarian; 10 µM unless noted 69% and 79.3% | OVCAR-3 ovarian; 10 µM unless noted 61.3% and 71% | HS 578T breast; 10 µM unless noted 31.2% | NCI/ADR-RES ovarian; 10 µM unless noted 49.9% and 34.3% | MDA-MB-435 melanoma; 10 µM unless noted 110% and 103% | SW-620 colon; 10 µM unless noted 104% and 83.9% | MCF7 breast; 10 µM unless noted 20.6% and 34.8% | HCT-116 colon; 10 µM unless noted 88.6% and 96% | HCC-2998 colon; 10 µM unless noted 70.5% | KM12 colon; 10 µM unless noted 80% and 85%
active: OVCAR-4 ovarian; 10 µM unless noted -9.93% and -15.5% | T-47D breast; 10 µM unless noted -15.1% and -18.5% | BT-549 breast; 10 µM unless noted -16.4%

CN(C)C(=S)N(C)C
inactive: SR leukemia 94.9% | RPMI-8226 leukemia; 10 µM unless noted 98.2% | OVCAR-8 ovarian; 10 µM unless noted 109% | OVCAR-5 ovarian; 10 µM unless noted 105% | OVCAR-4 ovarian; 10 µM unless noted 101% | SK-OV-3 ovarian; 10 µM unless noted 99.7% | IGROV1 ovarian; 10 µM unless noted 153% | OVCAR-3 ovarian; 10 µM unless noted 107% | HS 578T breast; 10 µM unless noted 157% | NCI/ADR-RES ovarian; 10 µM unless noted 102% | T-47D breast; 10 µM unless noted 98.5% | BT-549 breast; 10 µM unless noted 107% | MDA-MB-435 melanoma; 10 µM unless noted 112% | SW-620 colon; 10 µM unless noted 107% | MCF7 breast; 10 µM unless noted 107% | HCT-116 colon; 10 µM unless noted 99.3% | HCC-2998 colon; 10 µM unless noted 103% | KM12 colon; 10 µM unless noted 109%

Cc1ccc2cccc([N+](=O)[O-])c2n1
inactive: SR leukemia 97.7% and 94% | RPMI-8226 leukemia; 10 µM unless noted 111% and 92.8% | OVCAR-8 ovarian; 10 µM unless noted 101% and 108% | OVCAR-5 ovarian; 10 µM unless noted 104% and 101% | OVCAR-4 ovarian; 10 µM unless noted 128% and 103% | SK-OV-3 ovarian; 10 µM unless noted 102% and 100% | IGROV1 ovarian; 10 µM unless noted 109% and 114% | OVCAR-3 ovarian; 10 µM unless noted 111% and 110% | HS 578T breast; 10 µM unless noted 111% and 109% | NCI/ADR-RES ovarian; 10 µM unless noted 113% and 102% | T-47D breast; 10 µM unless noted 97.4% and 97.8% | BT-549 breast; 10 µM unless noted 121% and 93.5% | MDA-MB-435 melanoma; 10 µM unless noted 110% and 108% | SW-620 colon; 10 µM unless noted 119% and 103% | MCF7 breast; 10 µM unless noted 105% and 95.7% | HCT-116 colon; 10 µM unless noted 114% and 97.7% | HCC-2998 colon; 10 µM unless noted 102% and 103% | KM12 colon; 10 µM unless noted 111% and 107%

Cc1cc(NC(=O)NC(=O)c2ccccc2N(C)C)ccc1Oc1ncc(Br)cn1
5.74% (active) and 23.3% (inactive): NCI/ADR-RES ovarian; 10 µM unless noted
active: MDA-MB-435 melanoma; 10 µM unless noted -27.4% and 6.67%
-9.68% (active) and 20.4% (inactive): RPMI-8226 leukemia; 10 µM unless noted
1.35% (active) and 50.4% (inactive): HCC-2998 colon; 10 µM unless noted
0.0582% (active) and 16.2% (inactive): OVCAR-3 ovarian; 10 µM unless noted
inactive: SR leukemia 11.9% and 22.4% | OVCAR-8 ovarian; 10 µM unless noted 51.9% | OVCAR-5 ovarian; 10 µM unless noted 34.1% and 78.5% | OVCAR-4 ovarian; 10 µM unless noted 15.8% and 48.7% | SK-OV-3 ovarian; 10 µM unless noted 45% and 59.9% | HS 578T breast; 10 µM unless noted 23.8% and 40% | T-47D breast; 10 µM unless noted 36.2% and 52.2% | BT-549 breast; 10 µM unless noted 17.5% and 39.1% | SW-620 colon; 10 µM unless noted 28.4% and 33.9% | MCF7 breast; 10 µM unless noted 16.5% and 16.9% | HCT-116 colon; 10 µM unless noted 17% and 21.8% | KM12 colon; 10 µM unless noted 15.3% and 32.1%
-12% (active) and 54.7% (inactive): IGROV1 ovarian; 10 µM unless noted

CS/C(=C\c1ccc(C(=O)c2ccc(C)cc2)n1C)S(C)=O (stereo not drawn)
inactive: SR leukemia 30.9% [100 µM] | RPMI-8226 leukemia; 10 µM 70.2% | RPMI-8226 leukemia; 100 µM 56.9% | OVCAR-8 ovarian; 10 µM 91% | OVCAR-8 ovarian; 100 µM 82.3% | OVCAR-5 ovarian; 10 µM 105% | OVCAR-5 ovarian; 100 µM 102% | OVCAR-4 ovarian; 10 µM 89% | OVCAR-4 ovarian; 100 µM 69.2% | SK-OV-3 ovarian; 10 µM 103% | SK-OV-3 ovarian; 100 µM 87.6% | IGROV1 ovarian; 10 µM 93.2% | IGROV1 ovarian; 100 µM 82.9% | OVCAR-3 ovarian; 10 µM 114% | OVCAR-3 ovarian; 100 µM 69% | HS 578T breast; 10 µM 91.2% | HS 578T breast; 100 µM 90.6% | NCI/ADR-RES ovarian; 10 µM 76.8% | NCI/ADR-RES ovarian; 100 µM 52.7% | T-47D breast; 10 µM 79.7% | T-47D breast; 100 µM 47.6% | BT-549 breast; 10 µM 102% | BT-549 breast; 100 µM 47.4% | MDA-MB-435 melanoma; 10 µM 50.1% | MDA-MB-435 melanoma; 100 µM 26.9% | SW-620 colon; 10 µM 101% | SW-620 colon; 100 µM 97.4% | MCF7 breast; 10 µM 89.6% | MCF7 breast; 100 µM 70.7% | HCT-116 colon; 10 µM 97.1% | HCT-116 colon; 100 µM 70.9% | HCC-2998 colon; 10 µM 95.9% | HCC-2998 colon; 100 µM 87.2% | KM12 colon; 10 µM 94.3% | KM12 colon; 100 µM 72.8%

N=c1sc2ccccc2n1CC(=O)O
inactive: SR leukemia 106% | RPMI-8226 leukemia; 10 µM unless noted 93.7% | OVCAR-5 ovarian; 10 µM unless noted 110% | OVCAR-4 ovarian; 10 µM unless noted 115% | SK-OV-3 ovarian; 10 µM unless noted 106% | IGROV1 ovarian; 10 µM unless noted 107% | OVCAR-3 ovarian; 10 µM unless noted 114% | HS 578T breast; 10 µM unless noted 92% | NCI/ADR-RES ovarian; 10 µM unless noted 108% | T-47D breast; 10 µM unless noted 95.8% | BT-549 breast; 10 µM unless noted 99.2% | MDA-MB-435 melanoma; 10 µM unless noted 113% | SW-620 colon; 10 µM unless noted 103% | MCF7 breast; 10 µM unless noted 99% | HCT-116 colon; 10 µM unless noted 95.7% | HCC-2998 colon; 10 µM unless noted 108% | KM12 colon; 10 µM unless noted 106%
active: OVCAR-8 ovarian; 10 µM unless noted 4.81%

CNc1ccc(Cl)cc1S(=O)(=O)c1ccccc1[N+](=O)[O-]
inactive: SR leukemia 86.3% and 88.2% | RPMI-8226 leukemia; 10 µM unless noted 87.3% | OVCAR-8 ovarian; 10 µM unless noted 105% | OVCAR-5 ovarian; 10 µM unless noted 90.2% and 105% | OVCAR-4 ovarian; 10 µM unless noted 87.6% and 60.6% | SK-OV-3 ovarian; 10 µM unless noted 120% and 110% | IGROV1 ovarian; 10 µM unless noted 78.8% and 104% | OVCAR-3 ovarian; 10 µM unless noted 105% and 104% | HS 578T breast; 10 µM unless noted 96.7% | NCI/ADR-RES ovarian; 10 µM unless noted 36.7% and 90.6% | T-47D breast; 10 µM unless noted 85.5% and 69.2% | BT-549 breast; 10 µM unless noted 79.5% and 86.9% | SW-620 colon; 10 µM unless noted 108% and 105% | MCF7 breast; 10 µM unless noted 94.3% and 89.9% | HCT-116 colon; 10 µM unless noted 107% and 90.2% | HCC-2998 colon; 10 µM unless noted 109% | KM12 colon; 10 µM unless noted 75% and 95.3%
49.6% (inactive) and 6.48% (active): MDA-MB-435 melanoma; 10 µM unless noted
